Results filed as inconclusive are left out. Entries that show only a call come without a potency. Calls of active or inactive are those of the source. The call rests on the fitted dose curve; in most records, active means well fitted cell-killing curve with a large enough effect in the repeat runs; inconclusive means weak or mixed curves, or effect the other way; inactive means no such curve, though single readings can be large or run the other way.
Potency means the concentration at half of the fitted maximal effect.

The experiment can be described thus: qHTS assay to identify small molecule antagonists of the glucocorticoid receptor (GR) signaling pathway - cell viability counter screen (AID 720693). Further: nearly all actives have a fitted effect of over 55% in size. The settings on record: GR-bla HeLa viability, CellTiter-Glo luminescence, 18 h, with 5 nM dexamethasone present; series mostly up to 58.5 µM.
Turning to `CCCCCCCCCCCCCCCCCCCCCCO`, the Potency result was “inactive”.
For the compound `OC(CN1CCCCC1)c1cc(-c2ccccc2)on1` (centres undefined), the Potency entry was “inactive”.
In the case of `CCCCCCCCCCCCCCCC(=O)OC[C@@H](NC(=O)C(Cl)Cl)[C@H](O)c1ccc([N+](=O)[O-])cc1` it was “inactive”; in that of `CC[C@H]1NC(=O)[C@@H](NC(=O)c2ncccc2O)[C@@H](C)OC(=O)[C@H](c2ccccc2)NC(=O)[C@@H]2CC(=O)CCN2C(=O)[C@H](Cc2ccccc2)N(C)C(=O)[C@@H]2CCCN2C1=O`, “inactive”.
In the case of `NC(=O)c1ccc[n+]([C@@H]2O[C@H](COP(=O)([O-])OP(=O)(O)OC[C@H]3O[C@@H](n4cnc5c(N)ncnc54)[C@H](O)[C@@H]3O)[C@@H](O)[C@H]2O)c1`, the Potency result is “inactive”.
Turning to `O=C(O)CN(CC(=O)O)CC1=CC2C(=CC1=O)Oc1cc(O)c(CN(CC(=O)O)CC(=O)O)cc1C21OC(=O)c2ccccc21` (centres undefined), the Potency result is “inactive”.
In the case of `CCCCCCCCCCCCCCCC(=O)OC[C@@H](O)[C@H]1OC[C@H](O)[C@H]1O` it was “inactive”; in that of `C=C1CC[C@H](O)CC1=C/C=C1\CCC[C@]2(C)[C@@H]([C@H](C)CC[C@@H](O)C(C)(C)O)CC[C@@H]12`, 21.3 µM (active).
To `CSc1nc2cc(Oc3cccc(Cl)c3Cl)c(Cl)cc2[nH]1` belongs 10.7 µM (active); to `N#CC(c1ccc(Cl)cc1)c1c(Cl)cc(-n2ncc(=O)[nH]c2=O)cc1Cl` (centres undefined), “inactive”.
As for `CN(C)CCOc1ccccc1Cc1ccccc1` (tested in a mixture with another compound), the Potency entry was “inactive”.
For the compound `CN1CC(O)c2cc(N=NC(N)=O)c(O)cc21` (centres undefined), the Potency result is “inactive”.
In the case of `COC(=O)[C@H]1[C@H]2C[C@@H]3c4[nH]c5cc(OC)ccc5c4CCN3C[C@H]2C[C@H](OC)[C@@H]1OC` it was “inactive”; in that of `Cc1ncc(COP(=O)(O)O)c(CN)c1O`, “inactive”.
In the case of `CNC(=O)c1c(I)c(C(=O)NCC(=O)Nc2c(I)c(C(=O)O)c(I)c(C(=O)NCCO)c2I)c(I)c(N(C)C(C)=O)c1I`, the Potency entry was “inactive”.
Take `Nc1nc2c(c(=O)[nH]1)N(C=O)C(CNc1ccc(C(=O)N[C@@H](CCC(=O)O)C(=O)O)cc1)CN2` (some centres undefined): the Potency entry was “inactive”.
To `CCc1ccc(S(=O)(=O)O)cc1` belongs “inactive”; to `C[C@@H]1C[C@H]2[C@@H]3CCC4=CC(=O)C=C[C@]4(C)[C@@]3(F)[C@@H](O)C[C@]2(C)[C@@]1(O)C(=O)COC(=O)c1cccc(S(=O)(=O)O)c1`, “inactive”; to `COc1ccc(C[C@H](C)NC[C@@H](O)c2ccc(O)c(NC=O)c2)cc1`, “inactive”.
As to `O=C(Nc1ccc(/C=C/c2ccc(NC(=O)c3cc(S(=O)(=O)O)c4cccnc4c3O)cc2S(=O)(=O)O)c(S(=O)(=O)O)c1)c1cc(S(=O)(=O)O)c2cccnc2c1O`, the Potency result is “inactive”.
In the case of `OC[C@H]1O[C@@H](O[C@H]2[C@H](O)[C@@H](O)[C@H](O)O[C@@H]2CO)[C@H](O)[C@@H](O)[C@@H]1O` it was “inactive”.
In the case of `CC[C@]1(O)CC2CN(CCc3c([nH]c4ccccc34)[C@@](C(=O)OC)(c3cc4c(cc3OC)N(C)[C@H]3[C@@](O)(C(N)=O)[C@H](O)[C@]5(CC)C=CCN6CC[C@]43[C@@H]65)C2)C1` (some centres undefined) it was “inactive”; in that of `COc1ccc(C2NC(=S)N3C(c4ccc(OC)c(OC)c4)NC(=S)N23)cc1OC` (centres undefined), “inactive”; in that of `C[C@]12CCC(=O)C=C1CC[C@@H]1[C@@H]2[C@@H](O)C[C@@]2(C)[C@H]1CC[C@]2(O)C(=O)COP(=O)(O)O`, “inactive”.
With `Cc1c(O)cc2c(c1C)O[C@](C)(CCC[C@H](C)CCC[C@H](C)CCCC(C)C)CC2`, the Potency entry is “inactive”.
In the case of `CC(=O)O[C@H]1CC[C@@]2(C)C(=CC[C@H]3[C@@H]4CC[C@H](C(C)=O)[C@@]4(C)CC[C@@H]32)C1` it was “inactive”.
In the case of `CC(/C=C/C=C(\C)C(=O)O[C@@H]1O[C@H](CO[C@@H]2O[C@H](CO)[C@@H](O)[C@H](O)[C@H]2O)[C@@H](O)[C@H](O)[C@H]1O)=C\C=C\C=C(C)\C=C\C=C(/C)C(=O)O[C@@H]1O[C@H](CO[C@@H]2O[C@H](CO)[C@@H](O)[C@H](O)[C@H]2O)[C@@H](O)[C@H](O)[C@H]1O` it was “inactive”; in that of `CC1(C)S[C@@H]2[C@H](NC(=O)[C@H](NC(=O)N3CCN(S(C)(=O)=O)C3=O)c3ccccc3)C(=O)N2[C@H]1C(=O)O`, “inactive”; in that of `CN1c2c(nc(N)[nH]c2=O)NCC1CNc1ccc(C(=O)NC(CCC(=O)O)C(=O)O)cc1` (centres undefined), “inactive”.
In the case of `CC[C@H]1OC(=O)[C@H](C)[C@@H](O[C@H]2C[C@@](C)(OC)[C@@H](O)[C@H](C)O2)[C@H](C)[C@@H](O[C@@H]2O[C@H](C)C[C@H](N(C)C)[C@H]2O)[C@](C)(O)C[C@@H](C)[C@@H]2N[C@@H](COCCOC)O[C@@H]([C@H]2C)[C@]1(C)O` it was “inactive”; in that of `COc1cc(NCCCC(C)N)c2ncccc2c1` (centres undefined), “inactive”.
Take `O=C(NCCNCC(O)COc1ccc(O)cc1)N1CCOCC1` (centres undefined): the Potency result was “inactive”.
In the case of `CO[C@H]1C[C@@H]2CC[C@@H](C)[C@@](O)(O2)C(=O)C(=O)N2CCCC[C@H]2C(=O)O[C@H]([C@H](C)C[C@@H]2CC[C@@H](OCCO)[C@H](OC)C2)CC(=O)[C@H](C)/C=C(\C)[C@@H](O)[C@@H](OC)C(=O)[C@H](C)C[C@H](C)/C=C/C=C/C=C/1C` it was 23.9 µM (active); in that of `CC1CC(OC(=O)C(O)c2ccccc2)CC(C)(C)C1` (centres undefined), “inactive”; in that of `Cc1cccc(C)c1NC(=O)NC1=CCCN1C`, “inactive”.
Consider `C[C@]12C=CC(=O)N[C@@H]1CC[C@@H]1[C@@H]2CC[C@]2(C)[C@@H](C(=O)Nc3cc(C(F)(F)F)ccc3C(F)(F)F)CC[C@@H]12`, for which the Potency result is “inactive”.
For the compound `O=c1oc2cc(O)ccc2s1`, the Potency result was “inactive”.
Consider `Cc1ccc(C2(O)CCN(CCCC(=O)c3ccc(F)cc3)CC2)cc1`, for which the Potency entry was “inactive”.
In the case of `Cc1cc(C)c(NC(=O)C[C@H](CC(=O)O)c2cccc3ccccc23)c(C(=O)N2CCC3(CCCC3)CC2)c1` it was “inactive”.

The record behind these values is PubChem BioAssay (Tox21).
